Key:
Assay in all cases: PBM; 200 nM protein, PBS
Conditions in all cases: dsDNA, one strand shown
HESX1 [1] = target: HESX1 (Homo sapiens, UniProt Q9UBX0 95-180, R165K)
HOXB4 [2] = target: HOXB4 (Homo sapiens, UniProt P17483 148-234)
SHOX [3] = target: SHOX (Homo sapiens, UniProt O15266 103-189)
HESX1 [4] = target: HESX1 (Homo sapiens, UniProt Q9UBX0 95-180)
HOXB4 [5] = target: HOXB4 (Homo sapiens, UniProt P17483 148-234, V174I)
ALX1 [6] = target: ALX1 (Homo sapiens, UniProt Q15699 118-204, L144V)
ALX3 [7] = target: ALX3 (Homo sapiens, UniProt O95076 139-225, N203Q)
SHOX [8] = target: SHOX (Homo sapiens, UniProt O15266 103-189, R173C)
ALX1 [9] = target: ALX1 (Homo sapiens, UniProt Q15699 118-204, L144R)
ALX3 [10] = target: ALX3 (Homo sapiens, UniProt O95076 139-225)
PROP1 [11] = target: PROP1 (Homo sapiens, UniProt O75360 56-141)
HESX1 [12] = target: HESX1 (Homo sapiens, UniProt Q9UBX0 95-180, R109Q)
PROP1 [13] = target: PROP1 (Homo sapiens, UniProt O75360 56-141, R99H)
ALX3 [14] = target: ALX3 (Homo sapiens, UniProt O95076 139-225, L168Q)
HESX1 [15] = target: HESX1 (Homo sapiens, UniProt Q9UBX0 95-180, P111T)
ALX3 [16] = target: ALX3 (Homo sapiens, UniProt O95076 139-225, L168V)
PROP1 [17] = target: PROP1 (Homo sapiens, UniProt O75360 56-141, F88S)
HESX1 [18] = target: HESX1 (Homo sapiens, UniProt Q9UBX0 95-180, F115L)
ALX1 [19] = target: ALX1 (Homo sapiens, UniProt Q15699 118-204)
ALX3 [20] = target: ALX3 (Homo sapiens, UniProt O95076 139-225, N203S)
Sequence of ALX3 (Homo sapiens, UniProt O95076 139-225, N203S) (O95076 139-225 N203S): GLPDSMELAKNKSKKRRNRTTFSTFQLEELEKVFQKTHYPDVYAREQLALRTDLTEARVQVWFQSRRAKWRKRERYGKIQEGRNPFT

Sequence of HOXB4 (Homo sapiens, UniProt P17483 148-234, V174I) (P17483 148-234 V174I): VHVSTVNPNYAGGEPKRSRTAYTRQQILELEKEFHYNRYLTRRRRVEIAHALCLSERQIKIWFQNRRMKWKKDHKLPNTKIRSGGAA
Sequence of HESX1 (Homo sapiens, UniProt Q9UBX0 95-180, R109Q) (Q9UBX0 95-180 R109Q): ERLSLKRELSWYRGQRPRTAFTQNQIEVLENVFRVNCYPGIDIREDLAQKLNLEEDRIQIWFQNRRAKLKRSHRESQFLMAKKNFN
Sequence of ALX3 (Homo sapiens, UniProt O95076 139-225) (O95076 139-225): as the sequence (O95076 139-225 N203S) above, with S65N counted along it
Sequence of ALX1 (Homo sapiens, UniProt Q15699 118-204, L144R) (Q15699 118-204 L144R): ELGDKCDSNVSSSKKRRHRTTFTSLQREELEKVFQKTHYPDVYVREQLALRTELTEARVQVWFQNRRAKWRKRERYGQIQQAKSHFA
Sequence of ALX3 (Homo sapiens, UniProt O95076 139-225, L168Q) (O95076 139-225 L168Q): as the sequence (O95076 139-225 N203S) above, with L30Q, S65N counted along it
Sequence of HESX1 (Homo sapiens, UniProt Q9UBX0 95-180, R165K) (Q9UBX0 95-180 R165K): as the sequence (Q9UBX0 95-180 R109Q) above, with Q15R, R71K counted along it
Sequence of ALX3 (Homo sapiens, UniProt O95076 139-225, L168V) (O95076 139-225 L168V): as the sequence (O95076 139-225 N203S) above, with L30V, S65N counted along it
Sequence of ALX1 (Homo sapiens, UniProt Q15699 118-204) (Q15699 118-204): as the sequence (Q15699 118-204 L144R) above, with R27L counted along it
Sequence of PROP1 (Homo sapiens, UniProt O75360 56-141, F88S) (O75360 56-141 F88S): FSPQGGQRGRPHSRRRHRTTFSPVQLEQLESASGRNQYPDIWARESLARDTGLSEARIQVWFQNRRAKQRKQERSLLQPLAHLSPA
Sequence of ALX1 (Homo sapiens, UniProt Q15699 118-204, L144V) (Q15699 118-204 L144V): as the sequence (Q15699 118-204 L144R) above, with R27V counted along it
Sequence of SHOX (Homo sapiens, UniProt O15266 103-189, R173C) (O15266 103-189 R173C): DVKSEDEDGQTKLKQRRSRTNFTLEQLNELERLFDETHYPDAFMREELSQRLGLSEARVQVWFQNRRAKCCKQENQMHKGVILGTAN
Sequence of HESX1 (Homo sapiens, UniProt Q9UBX0 95-180) (Q9UBX0 95-180): as the sequence (Q9UBX0 95-180 R109Q) above, with Q15R counted along it
Sequence of HOXB4 (Homo sapiens, UniProt P17483 148-234) (P17483 148-234): as the sequence (P17483 148-234 V174I) above, with I27V counted along it
Sequence of HESX1 (Homo sapiens, UniProt Q9UBX0 95-180, P111T) (Q9UBX0 95-180 P111T): as the sequence (Q9UBX0 95-180 R109Q) above, with Q15R, P17T counted along it
Sequence of ALX3 (Homo sapiens, UniProt O95076 139-225, N203Q) (O95076 139-225 N203Q): as the sequence (O95076 139-225 N203S) above, with S65Q counted along it
Sequence of HESX1 (Homo sapiens, UniProt Q9UBX0 95-180, F115L) (Q9UBX0 95-180 F115L): as the sequence (Q9UBX0 95-180 R109Q) above, with Q15R, F21L counted along it
Sequence of PROP1 (Homo sapiens, UniProt O75360 56-141) (O75360 56-141): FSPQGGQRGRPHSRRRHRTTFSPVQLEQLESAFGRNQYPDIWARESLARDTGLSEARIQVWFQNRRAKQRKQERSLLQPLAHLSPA
Sequence of SHOX (Homo sapiens, UniProt O15266 103-189) (O15266 103-189): as the sequence (O15266 103-189 R173C) above, with C71R counted along it
Sequence of PROP1 (Homo sapiens, UniProt O75360 56-141, R99H) (O75360 56-141 R99H): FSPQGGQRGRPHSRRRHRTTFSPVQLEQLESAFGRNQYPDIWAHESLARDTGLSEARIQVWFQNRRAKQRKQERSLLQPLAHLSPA

Sequence: AAATTAAT
- binding signal (HESX1 [1]): 11.7 upbm affinity estimate (log intensity, higher = more binding, comparable within an allelic series)
- binding signal (HOXB4 [2]): 12.9 upbm affinity estimate (log intensity, higher = more binding, comparable within an allelic series)
- binding signal (SHOX [3]): 11.9 upbm affinity estimate (log intensity, higher = more binding, comparable within an allelic series)
- binding signal (HESX1 [4]): 11.5 upbm affinity estimate (log intensity, higher = more binding, comparable within an allelic series)
- binding signal (HOXB4 [5]): 13.6 upbm affinity estimate (log intensity, higher = more binding, comparable within an allelic series)
- binding signal (ALX1 [6]): 11.9 upbm affinity estimate (log intensity, higher = more binding, comparable within an allelic series)
- binding signal (ALX3 [7]): 8.56 upbm affinity estimate (log intensity, higher = more binding, comparable within an allelic series)
- binding signal (SHOX [8]): 9.34 upbm affinity estimate (log intensity, higher = more binding, comparable within an allelic series)
- binding signal (ALX1 [9]): 11.6 upbm affinity estimate (log intensity, higher = more binding, comparable within an allelic series)
- binding signal (ALX3 [10]): 12.5 upbm affinity estimate (log intensity, higher = more binding, comparable within an allelic series)
- binding signal (PROP1 [11]): 11.2 upbm affinity estimate (log intensity, higher = more binding, comparable within an allelic series)
- binding signal (HESX1 [12]): 8.9 upbm affinity estimate (log intensity, higher = more binding, comparable within an allelic series)
- binding signal (PROP1 [13]): 10.9 upbm affinity estimate (log intensity, higher = more binding, comparable within an allelic series)
- binding signal (ALX3 [14]): 10.6 upbm affinity estimate (log intensity, higher = more binding, comparable within an allelic series)
- binding signal (HESX1 [15]): 10.4 upbm affinity estimate (log intensity, higher = more binding, comparable within an allelic series)
- binding signal (ALX3 [16]): 10 upbm affinity estimate (log intensity, higher = more binding, comparable within an allelic series)
- binding signal (PROP1 [17]): 7.7 upbm affinity estimate (log intensity, higher = more binding, comparable within an allelic series)
- binding signal (HESX1 [18]): 7.97 upbm affinity estimate (log intensity, higher = more binding, comparable within an allelic series)
- binding signal (ALX1 [19]): 12.5 upbm affinity estimate (log intensity, higher = more binding, comparable within an allelic series)
- binding signal (ALX3 [20]): 8.72 upbm affinity estimate (log intensity, higher = more binding, comparable within an allelic series)

Sequence: AATTAACA
- binding signal (HESX1 [1]): 11.9 upbm affinity estimate (log intensity, higher = more binding, comparable within an allelic series)
- binding signal (HOXB4 [2]): 13 upbm affinity estimate (log intensity, higher = more binding, comparable within an allelic series)
- binding signal (SHOX [3]): 11.9 upbm affinity estimate (log intensity, higher = more binding, comparable within an allelic series)
- binding signal (HESX1 [4]): 12 upbm affinity estimate (log intensity, higher = more binding, comparable within an allelic series)
- binding signal (HOXB4 [5]): 13.8 upbm affinity estimate (log intensity, higher = more binding, comparable within an allelic series)
- binding signal (ALX1 [6]): 11.7 upbm affinity estimate (log intensity, higher = more binding, comparable within an allelic series)
- binding signal (ALX3 [7]): 8.55 upbm affinity estimate (log intensity, higher = more binding, comparable within an allelic series)
- binding signal (SHOX [8]): 9.76 upbm affinity estimate (log intensity, higher = more binding, comparable within an allelic series)
- binding signal (ALX1 [9]): 11.3 upbm affinity estimate (log intensity, higher = more binding, comparable within an allelic series)
- binding signal (ALX3 [10]): 12.5 upbm affinity estimate (log intensity, higher = more binding, comparable within an allelic series)
- binding signal (PROP1 [11]): 11.3 upbm affinity estimate (log intensity, higher = more binding, comparable within an allelic series)
- binding signal (HESX1 [12]): 9.41 upbm affinity estimate (log intensity, higher = more binding, comparable within an allelic series)
- binding signal (PROP1 [13]): 11.1 upbm affinity estimate (log intensity, higher = more binding, comparable within an allelic series)
- binding signal (ALX3 [14]): 10.6 upbm affinity estimate (log intensity, higher = more binding, comparable within an allelic series)
- binding signal (HESX1 [15]): 10.7 upbm affinity estimate (log intensity, higher = more binding, comparable within an allelic series)
- binding signal (ALX3 [16]): 10.2 upbm affinity estimate (log intensity, higher = more binding, comparable within an allelic series)
- binding signal (PROP1 [17]): 7.88 upbm affinity estimate (log intensity, higher = more binding, comparable within an allelic series)
- binding signal (HESX1 [18]): 8.02 upbm affinity estimate (log intensity, higher = more binding, comparable within an allelic series)
- binding signal (ALX1 [19]): 12.4 upbm affinity estimate (log intensity, higher = more binding, comparable within an allelic series)
- binding signal (ALX3 [20]): 8.67 upbm affinity estimate (log intensity, higher = more binding, comparable within an allelic series)

Sequence: CCAATTAA
- binding signal (HESX1 [1]): 13.6 upbm affinity estimate (log intensity, higher = more binding, comparable within an allelic series)
- binding signal (HOXB4 [2]): 13 upbm affinity estimate (log intensity, higher = more binding, comparable within an allelic series)
- binding signal (SHOX [3]): 12.7 upbm affinity estimate (log intensity, higher = more binding, comparable within an allelic series)
- binding signal (HESX1 [4]): 13.5 upbm affinity estimate (log intensity, higher = more binding, comparable within an allelic series)
- binding signal (HOXB4 [5]): 13.7 upbm affinity estimate (log intensity, higher = more binding, comparable within an allelic series)
- binding signal (ALX1 [6]): 12.2 upbm affinity estimate (log intensity, higher = more binding, comparable within an allelic series)
- binding signal (ALX3 [7]): 8.51 upbm affinity estimate (log intensity, higher = more binding, comparable within an allelic series)
- binding signal (SHOX [8]): 10.3 upbm affinity estimate (log intensity, higher = more binding, comparable within an allelic series)
- binding signal (ALX1 [9]): 11.9 upbm affinity estimate (log intensity, higher = more binding, comparable within an allelic series)
- binding signal (ALX3 [10]): 12.9 upbm affinity estimate (log intensity, higher = more binding, comparable within an allelic series)
- binding signal (PROP1 [11]): 12 upbm affinity estimate (log intensity, higher = more binding, comparable within an allelic series)
- binding signal (HESX1 [12]): 10.8 upbm affinity estimate (log intensity, higher = more binding, comparable within an allelic series)
- binding signal (PROP1 [13]): 12.2 upbm affinity estimate (log intensity, higher = more binding, comparable within an allelic series)
- binding signal (ALX3 [14]): 11.2 upbm affinity estimate (log intensity, higher = more binding, comparable within an allelic series)
- binding signal (HESX1 [15]): 12.2 upbm affinity estimate (log intensity, higher = more binding, comparable within an allelic series)
- binding signal (ALX3 [16]): 10.8 upbm affinity estimate (log intensity, higher = more binding, comparable within an allelic series)
- binding signal (PROP1 [17]): 7.84 upbm affinity estimate (log intensity, higher = more binding, comparable within an allelic series)
- binding signal (HESX1 [18]): 8.43 upbm affinity estimate (log intensity, higher = more binding, comparable within an allelic series)
- binding signal (ALX1 [19]): 12.8 upbm affinity estimate (log intensity, higher = more binding, comparable within an allelic series)
- binding signal (ALX3 [20]): 8.7 upbm affinity estimate (log intensity, higher = more binding, comparable within an allelic series)

Sequence: AACAATTA
- binding signal (HESX1 [1]): 12 upbm affinity estimate (log intensity, higher = more binding, comparable within an allelic series)
- binding signal (SHOX [3]): 11.5 upbm affinity estimate (log intensity, higher = more binding, comparable within an allelic series)
- binding signal (HESX1 [4]): 12.2 upbm affinity estimate (log intensity, higher = more binding, comparable within an allelic series)
- binding signal (HOXB4 [5]): 13.6 upbm affinity estimate (log intensity, higher = more binding, comparable within an allelic series)
- binding signal (ALX3 [7]): 8.48 upbm affinity estimate (log intensity, higher = more binding, comparable within an allelic series)
- binding signal (SHOX [8]): 9.19 upbm affinity estimate (log intensity, higher = more binding, comparable within an allelic series)
- binding signal (ALX3 [10]): 12.2 upbm affinity estimate (log intensity, higher = more binding, comparable within an allelic series)
- binding signal (PROP1 [11]): 11.1 upbm affinity estimate (log intensity, higher = more binding, comparable within an allelic series)
- binding signal (HESX1 [12]): 8.73 upbm affinity estimate (log intensity, higher = more binding, comparable within an allelic series)
- binding signal (PROP1 [13]): 11.2 upbm affinity estimate (log intensity, higher = more binding, comparable within an allelic series)
- binding signal (ALX3 [14]): 10.3 upbm affinity estimate (log intensity, higher = more binding, comparable within an allelic series)
- binding signal (HESX1 [15]): 10.6 upbm affinity estimate (log intensity, higher = more binding, comparable within an allelic series)
- binding signal (ALX3 [16]): 9.75 upbm affinity estimate (log intensity, higher = more binding, comparable within an allelic series)
- binding signal (PROP1 [17]): 7.78 upbm affinity estimate (log intensity, higher = more binding, comparable within an allelic series)
- binding signal (HESX1 [18]): 7.66 upbm affinity estimate (log intensity, higher = more binding, comparable within an allelic series)
- binding signal (ALX3 [20]): 8.6 upbm affinity estimate (log intensity, higher = more binding, comparable within an allelic series)

From paper PMC11006913
